Read-outs that look alike come from different tables or passages of the source.
What was measured:
[1] = tested on: DYRK1B; details: n = 1
[2] = tested on: DYRK2; details: concentration: 1 μM,replicates: in singlicate; n = 1
[3] = tested on: EGFR; details: concentration: 1 μM,replicates: in singlicate; n = 1
[4] = tested on: EIF2AK1; details: concentration: 1 μM,replicates: in singlicate; n = 1
[5] = tested on: EPHA1; details: concentration: 1 μM,replicates: in singlicate; n = 1
[6] = tested on: EPHA2; details: concentration: 1 μM,replicates: in singlicate; n = 1
[7] = tested on: EPHA3; details: concentration: 1 μM,replicates: in singlicate; n = 1
[8] = tested on: EPHA4; details: concentration: 1 μM,replicates: in singlicate; n = 1
[9] = tested on: EPHA5; details: concentration: 1 μM,replicates: in singlicate; n = 1
[10] = tested on: EPHA6; details: n = 1
[11] = tested on: EPHA7; details: concentration: 1 μM,replicates: in singlicate; n = 1
[12] = tested on: EPHA8; details: concentration: 1 μM,replicates: in singlicate; n = 1
[13] = tested on: EPHB1; details: concentration: 1 μM,replicates: in singlicate; n = 1
[14] = tested on: EPHB2; details: concentration: 1 μM,replicates: in singlicate; n = 1
[15] = tested on: EPHB3; details: concentration: 1 μM,replicates: in singlicate; n = 1
[16] = tested on: EPHB4; details: concentration: 1 μM,replicates: in singlicate; n = 1
[17] = tested on: EPHB6; details: concentration: 1 μM,replicates: in singlicate; n = 1
[18] = tested on: ERBB2; details: concentration: 1 μM,replicates: in singlicate; n = 1
[19] = tested on: ERBB3; details: concentration: 1 μM,replicates: in singlicate; n = 1
[20] = tested on: ERBB4; details: concentration: 1 μM,replicates: in singlicate; n = 1
[21] = concentration: 1 μM,replicates: in singlicate
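Further: KINOMEscan kinase panel screen.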

CCNCC(Cc1ccccc1)NC(=O)c1cc(Br)c(-c2ccnc3[nH]ccc23)s1.Cl.Cl (stereo not drawn) [GSK1383280]
%Inh [1, 21]: 53% | %Inh [2]: 31% | %Inh [3]: 28% | %Inh [4]: 0% | %Inh [5]: 25% | %Inh [6]: 24% | %Inh [7]: 45% | %Inh [8]: 0% | %Inh [9]: 0% | %Inh [10, 21]: 7% | %Inh [11]: 9% | %Inh [12]: 26% | %Inh [13]: 7% | %Inh [14]: 0% | %Inh [15]: 17% | %Inh [16]: 0% | %Inh [17]: 0% | %Inh [18]: 3% | %Inh [19]: 0% | %Inh [20]: 22%

CN(c1ccc2c(c1)nc(NCc1ccc(F)cc1)n2C)c1ccnc(Nc2ccc(CS(C)(=O)=O)cc2)n1.Cl [GW813244]
%Inh [1, 21]: 4% | %Inh [2]: 30% | %Inh [3]: 18% | %Inh [4]: 0% | %Inh [5]: 0% | %Inh [6]: 12% | %Inh [7]: 5% | %Inh [8]: 20% | %Inh [9]: 0% | %Inh [10, 21]: 23% | %Inh [11]: 0% | %Inh [12]: 49% | %Inh [13]: 9% | %Inh [14]: 23% | %Inh [15]: 5% | %Inh [16]: 0% | %Inh [17]: 78% | %Inh [18]: 17% | %Inh [19]: 0% | %Inh [20]: 19%

Cc1ccc2c(-c3ccnc(Nc4ccc(C(F)(F)F)cc4)n3)cnn2n1 [GW819776]
%Inh [1, 21]: 65% | %Inh [2]: 29% | %Inh [3]: 0% | %Inh [4]: 0% | %Inh [5]: 0% | %Inh [6]: 0% | %Inh [7]: 0% | %Inh [8]: 8% | %Inh [9]: 1% | %Inh [10, 21]: 8% | %Inh [11]: 0% | %Inh [12]: 6% | %Inh [13]: 14% | %Inh [14]: 0% | %Inh [15]: 7% | %Inh [16]: 0% | %Inh [17]: 14% | %Inh [18]: 0% | %Inh [19]: 0% | %Inh [20]: 5%

NC(=O)Nc1sc(-c2ccc(F)cc2)cc1C(N)=O [GW789449]
%Inh [1, 21]: 52% | %Inh [2]: 25% | %Inh [3]: 23% | %Inh [4]: 0% | %Inh [5]: 60% | %Inh [6]: 25% | %Inh [7]: 0% | %Inh [8]: 14% | %Inh [9]: 7% | %Inh [10, 21]: 11% | %Inh [11]: 0% | %Inh [12]: 0% | %Inh [13]: 24% | %Inh [14]: 0% | %Inh [15]: 14% | %Inh [16]: 20% | %Inh [17]: 64% | %Inh [18]: 15% | %Inh [19]: 54% | %Inh [20]: 3%

O=C(NCC1CC1)c1ccc(-c2cc(C(=O)NC3CC3)ccc2F)cc1 [GW810445]
%Inh [1, 21]: 24% | %Inh [2]: 0% | %Inh [3]: 15% | %Inh [4]: 0% | %Inh [5]: 0% | %Inh [6]: 0% | %Inh [7]: 10% | %Inh [8]: 0% | %Inh [9]: 0% | %Inh [10, 21]: 0% | %Inh [11]: 0% | %Inh [12]: 3% | %Inh [13]: 4% | %Inh [14]: 0% | %Inh [15]: 0% | %Inh [16]: 0% | %Inh [17]: 0% | %Inh [18]: 11% | %Inh [19]: 0% | %Inh [20]: 33%

CN1CCN(CCNc2nc3cc(Oc4ccc(NC(=O)Nc5cc(C(F)(F)F)ccc5F)cc4)ccc3[nH]2)CC1.Cl.Cl [GW768504]
%Inh [1, 21]: 15% | %Inh [2]: 0% | %Inh [3]: 0% | %Inh [4]: 0% | %Inh [5]: 0% | %Inh [6]: 4% | %Inh [7]: 0% | %Inh [8]: 28% | %Inh [9]: 0% | %Inh [10, 21]: 51% | %Inh [11]: 0% | %Inh [12]: 23% | %Inh [13]: 17% | %Inh [14]: 34% | %Inh [15]: 14% | %Inh [16]: 17% | %Inh [17]: 25% | %Inh [18]: 0% | %Inh [19]: 0% | %Inh [20]: 0%

Cc1nnc(-c2ccc3occ(-c4ccc(S(C)=O)cc4)c3n2)o1 (stereo not drawn)
%Inh [1, 21]: 0% | %Inh [2]: 0% | %Inh [3]: 0% | %Inh [4]: 0% | %Inh [5]: 0% | %Inh [6]: 3% | %Inh [7]: 4% | %Inh [8]: 23% | %Inh [9]: 1% | %Inh [10, 21]: 17% | %Inh [11]: 0% | %Inh [12]: 0% | %Inh [13]: 0% | %Inh [14]: 0% | %Inh [15]: 10% | %Inh [16]: 12% | %Inh [17]: 0% | %Inh [18]: 17% | %Inh [19]: 0% | %Inh [20]: 0%

COc1cccc(OC)c1C(=O)Nc1cccc(-c2nn3ccccc3c2-c2ccnc(Nc3cccc(F)c3)n2)c1 [GSK361065]
%Inh ([1]; 1 µM): 24% | %Inh [2]: 0% | %Inh [3]: 91.7% | %Inh [4]: 0% | %Inh [5]: 4% | %Inh [6]: 11% | %Inh [7]: 0% | %Inh [8]: 0% | %Inh [9]: 11% | %Inh ([10]; 1 µM): 11% | %Inh [11]: 14% | %Inh [12]: 17% | %Inh [13]: 100% | %Inh [14]: 0% | %Inh [15]: 8% | %Inh [16]: 8% | %Inh [17]: 42% | %Inh [18]: 61% | %Inh [19]: 0% | %Inh [20]: 84%

C[C@@H](Oc1cc(-n2cnc3cc(-c4cnn(C)c4)ccc32)sc1C(N)=O)c1ccccc1Cl [GSK580432]
%Inh [1, 21]: 0% | %Inh [2]: 21% | %Inh [3]: 28% | %Inh [4]: 15% | %Inh [5]: 19% | %Inh [6]: 29% | %Inh [7]: 20% | %Inh [8]: 7% | %Inh [9]: 0% | %Inh [10, 21]: 28% | %Inh [11]: 4% | %Inh [12]: 34% | %Inh [13]: 29% | %Inh [14]: 0% | %Inh [15]: 16% | %Inh [16]: 19% | %Inh [17]: 93.7% | %Inh [18]: 0% | %Inh [19]: 0% | %Inh [20]: 0%
